Activity calls are given as the source filed them. Unless noted, the rule behind the calls is not given here.
Experiments:
[1] = system: Wnt5a (protein binding on small-molecule microarray); assay: Wnt5a binders on small-molecule microarray, primary screen, biophysical, 635/667 nm fluorescence (AID 1142); settings: 635 nm fluorescence, higher = more signal;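 note: fluorescence read at 667 nm with signal to noise per printed feature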
[2] = cell viability in Huh7 cells, primary screen, cytotoxicity control for HCV replication inhibitor project, CellTiter-Glo luminescence, basal, 48 h (AID 1143); settings: Huh7 HCV replicon, higher = more signal, called active from +8 up or from −8 down;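 note: Huh7 hepatoma cells carrying a hepatitis C replication reporter with no stimulus; test concentration not given here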
[3] = P. aeruginosa biofilm formation inhibitors, primary screen, PAO1 strain, BacTiter-Glo luminescence, LB-PBS (AID 1144); settings: 12 h, higher = more signal
[4] = CREB reporter modulators without forskolin, primary screen, cell-based, PC12, CRE-LacZ reporter, unstimulated (AID 1145); settings: no forskolin, luminescence, 4.5 h, higher = more signal, called active from +8 up or from −8 down
[5] = CREB reporter modulators under forskolin, primary screen, cell-based, PC12, CRE-LacZ reporter, forskolin-stimulated (AID 1146); settings: luminescence, 4.5 h, higher = more signal, called active from +8 up or from −8 down;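 note: PC12 cells with 6xCRE LacZ reporter stimulated by forskolin 10 µM; beta-galactosidase reporter signal reflecting CREB driven transcription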
[6] = biological target: Streptavidin (Streptomyces avidinii) (UniProt P22629); assay: streptavidin binders on small-molecule microarray, primary screen, artefact control for SMM compound annotation, biophysical, 635/667 nm fluorescence (AID 1147); settings: streptavidin binding, higher = more signal;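 note: signal reflects streptavidin binding to arrayed compounds as a control protein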
[7] = small-molecule binders of probe aInhba, primary screen, biochemical, small-molecule microarray, 635/667 nm fluorescence (AID 1148); settings: higher = more signal;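 note: score merges 667nm spot fluorescence with signal-to-noise for antibody binding to printed compounds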
[8] = biological target: Torsin-1A (Homo sapiens) (UniProt O14656); assay: torsin A binders from cell lysate, primary screen, small-molecule microarray, wild-type, 635/667 nm (AID 1149); settings: COS7 hTOR1A-WT lysate, 635 nm fluorescence, higher = more signal
[9] = biological target: Torsin-1A (Homo sapiens) (UniProt O14656); assay: small-molecule binders of mutant TOR1A in lysate, primary screen, cell lysate, small-molecule microarray, COS7 lysate, 635/667 nm fluorescence (AID 1150); settings: COS7 hTOR1A mutant lysate, 635 nm fluorescence, higher = more signal;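 note: score pools 667 nm emission and signal to noise measuring lysate protein binding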
[10] = system: Sonic hedgehog protein (Shh); assay: small-molecule binders of Shh protein, primary screen, biochemical, small-molecule microarray, 635/667 nm fluorescence (AID 1151); settings: small-molecule microarray binding, 635 nm fluorescence; higher = more signal;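 note: Shh protein binding to compounds spotted on small-molecule microarray slides; score combines spot fluorescence intensity with signal-to-noise across triplicate slides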
[11] = E. coli DRC41 culture turbidity changes, primary screen, E. coli filamentation inducer project, strain DRC41, OD650, 48 h (AID 1152);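 note: E. coli MC1000 strain DRC41 lacking acrAB efflux pump and sulA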; settings: E. coli DRC41 (acrAB sulA), higher = more signal, called active from +8 up or from −8 down
[12] = small-molecule binders of probe aLefty1, primary screen, biochemical, small-molecule microarray, 635/667 nm fluorescence (AID 1153); settings: higher = more signal;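 note: score merges spot fluorescence with signal-to-noise ratio from the scanned slide images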
[13] = PSAC antagonists in infected red cells, primary screen, cell-based, P. falciparum Indochina, OD700, 1 h (AID 1154); settings: P. falciparum Indochina infected RBC osmotic lysis, higher = more signal, called active from +8 up or from −8 down
[14] = PSAC antagonists in infected red cells, primary screen, cell-based, P. falciparum Indochina, OD700, 2 h (AID 1155);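 note: lysis reports solute entry through the parasite surface anion channel PSAC; channel blockers reduce lysis of infected cells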; settings: P. falciparum Indochina infected erythrocytes, osmotic lysis OD700; higher = more signal, called active from +8 up or from −8 down
[15] = osmotic lysis modulators in infected erythrocytes, primary screen, PSAC antagonist project, cell-based, P. falciparum Indochina, OD700, 3 h (AID 1156); settings: higher = more signal, called active from +8 up or from −8 down
[16] = PSAC antagonists in infected red cells, primary screen, cell-based, P. falciparum Indochina, OD700, 18 h (AID 1157); settings: P. falciparum Indochina infected erythrocytes, osmotic lysis OD700, 18 h; higher = more signal, called active from +8 up or from −8 down
[17] = modulators of S6 phosphorylation in cells, primary screen, cell-based, A549, cytoblot, luminescence, serum-stimulated (AID 1158); settings: A549 phospho-S6 cytoblot, 5 h, higher = more signal;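 note: serum-stimulated A549 lung adenocarcinoma cells; signal is phosphorylated S6 detected by cytoblot immunostaining with HRP secondary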
[18] = biological target: NADPH oxidase 2 (Homo sapiens) (UniProt P04839); assay: NOX2-dependent H2O2 signal modulators, primary screen, NOX inhibitor project, cell-based, HEK293-NOX2, PMA-stimulated, Amplex Red fluorescence (AID 1159); settings: 45 min, higher = more signal, called active from +8 up or from −8 down; note: test concentration not given here
[19] = biological target: NADPH oxidase 4 (Homo sapiens) (UniProt Q9NPH5); assay: NOX4-dependent H2O2 signal modulators, primary screen, NOX inhibitor project, cell-based, HEK293-NOX4, tetracycline-induced, Amplex Red fluorescence (AID 1160); settings: 45 min, higher = more signal, called active from +8 up or from −8 down
[20] = biological target: NADPH oxidase 5 (Homo sapiens) (UniProt Q96PH1); assay: NOX5-dependent H2O2 signal modulators, primary screen, NOX inhibitor project, cell-based, HEK293-NOX5, Amplex Red fluorescence (AID 1161); settings: HEK293-NOX5, ionomycin, 45 min, higher = more signal
NADPH oxidase 5 (Homo sapiens), sequence (Q96PH1 whole entry, looked up): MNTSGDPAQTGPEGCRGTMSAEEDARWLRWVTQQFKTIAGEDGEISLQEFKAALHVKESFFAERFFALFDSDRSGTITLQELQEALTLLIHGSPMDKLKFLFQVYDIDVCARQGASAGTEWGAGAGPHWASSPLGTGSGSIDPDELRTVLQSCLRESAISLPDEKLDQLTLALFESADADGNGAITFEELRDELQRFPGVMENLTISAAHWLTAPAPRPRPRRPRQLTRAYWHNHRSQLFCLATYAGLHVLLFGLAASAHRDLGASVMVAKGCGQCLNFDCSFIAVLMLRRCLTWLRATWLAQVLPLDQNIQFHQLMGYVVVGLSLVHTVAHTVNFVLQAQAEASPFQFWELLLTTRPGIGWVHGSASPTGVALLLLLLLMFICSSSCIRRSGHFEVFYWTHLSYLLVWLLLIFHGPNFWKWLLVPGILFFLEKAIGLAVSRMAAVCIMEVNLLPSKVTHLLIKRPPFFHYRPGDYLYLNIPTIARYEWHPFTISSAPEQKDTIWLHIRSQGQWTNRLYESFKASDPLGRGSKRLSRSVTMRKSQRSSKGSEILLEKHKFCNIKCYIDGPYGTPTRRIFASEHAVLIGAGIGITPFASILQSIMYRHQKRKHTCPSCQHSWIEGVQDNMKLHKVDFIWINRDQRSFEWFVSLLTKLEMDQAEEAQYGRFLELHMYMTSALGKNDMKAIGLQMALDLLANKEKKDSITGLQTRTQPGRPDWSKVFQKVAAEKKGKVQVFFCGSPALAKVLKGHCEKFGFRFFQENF

Streptavidin (Streptomyces avidinii), sequence (P22629 whole entry, looked up): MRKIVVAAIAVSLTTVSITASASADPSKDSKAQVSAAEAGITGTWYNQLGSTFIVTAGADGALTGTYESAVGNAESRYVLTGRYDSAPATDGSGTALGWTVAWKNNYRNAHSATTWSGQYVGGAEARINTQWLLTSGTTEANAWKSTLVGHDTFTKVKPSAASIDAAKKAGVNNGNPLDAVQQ
NADPH oxidase 2 (Homo sapiens), sequence (P04839 whole entry, looked up): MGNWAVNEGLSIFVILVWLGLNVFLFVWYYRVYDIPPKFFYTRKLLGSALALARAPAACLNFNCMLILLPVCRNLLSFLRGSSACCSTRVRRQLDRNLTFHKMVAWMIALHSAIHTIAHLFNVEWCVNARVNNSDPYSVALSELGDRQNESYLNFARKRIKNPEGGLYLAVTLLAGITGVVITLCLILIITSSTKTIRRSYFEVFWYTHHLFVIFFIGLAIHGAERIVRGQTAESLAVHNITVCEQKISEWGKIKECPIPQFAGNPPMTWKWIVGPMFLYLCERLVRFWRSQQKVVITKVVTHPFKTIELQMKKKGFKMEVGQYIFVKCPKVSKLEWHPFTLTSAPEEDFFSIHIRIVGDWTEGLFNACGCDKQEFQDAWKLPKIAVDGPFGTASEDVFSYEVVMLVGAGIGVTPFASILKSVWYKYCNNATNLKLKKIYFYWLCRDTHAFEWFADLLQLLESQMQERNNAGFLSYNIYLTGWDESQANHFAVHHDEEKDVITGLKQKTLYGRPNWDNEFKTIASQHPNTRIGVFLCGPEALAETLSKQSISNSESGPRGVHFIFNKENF
Torsin-1A (Homo sapiens), sequence (O14656 whole entry, looked up): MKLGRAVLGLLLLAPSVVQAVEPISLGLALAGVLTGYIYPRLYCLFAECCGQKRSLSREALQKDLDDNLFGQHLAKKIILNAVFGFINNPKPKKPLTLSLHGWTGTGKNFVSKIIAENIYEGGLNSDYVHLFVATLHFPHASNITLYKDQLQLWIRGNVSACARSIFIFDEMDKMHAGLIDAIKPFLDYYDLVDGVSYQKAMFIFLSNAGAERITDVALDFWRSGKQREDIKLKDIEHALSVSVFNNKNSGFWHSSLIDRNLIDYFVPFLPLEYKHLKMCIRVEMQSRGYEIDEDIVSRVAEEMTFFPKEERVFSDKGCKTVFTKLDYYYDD
NADPH oxidase 4 (Homo sapiens), sequence (Q9NPH5 whole entry, looked up): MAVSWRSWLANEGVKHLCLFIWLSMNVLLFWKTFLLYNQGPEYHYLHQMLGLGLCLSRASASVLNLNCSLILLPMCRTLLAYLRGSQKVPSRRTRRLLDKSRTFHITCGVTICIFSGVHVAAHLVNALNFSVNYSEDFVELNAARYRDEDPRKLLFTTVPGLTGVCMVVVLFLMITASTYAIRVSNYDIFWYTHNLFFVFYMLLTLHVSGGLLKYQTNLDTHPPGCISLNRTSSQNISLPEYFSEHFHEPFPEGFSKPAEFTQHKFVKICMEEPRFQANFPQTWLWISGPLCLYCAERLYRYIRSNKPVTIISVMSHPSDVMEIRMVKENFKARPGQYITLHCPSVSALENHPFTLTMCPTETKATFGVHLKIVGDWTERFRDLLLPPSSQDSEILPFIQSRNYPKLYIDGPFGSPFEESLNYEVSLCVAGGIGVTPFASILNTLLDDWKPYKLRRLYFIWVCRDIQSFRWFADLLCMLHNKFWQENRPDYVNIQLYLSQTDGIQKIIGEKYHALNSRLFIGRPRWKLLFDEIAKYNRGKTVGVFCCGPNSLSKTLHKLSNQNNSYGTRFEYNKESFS

Cc1ccc(S[C@]2(C(=O)NCCCN(C)C)CC(=O)N(Cc3ccccc3C(F)(F)F)[C@@H]2c2ccc(CO)cc2I)cc1
composite z-score [1]: -0.379
z-score [2]: -1.13 (inactive)
z-score [3]: 0.323 (inactive)
z-score [4]: -0.464 (inactive)
z-score [5]: 1.66 (inactive)
composite z-score [6]: -0.493
composite z-score [7]: 0.189
composite z-score [8]: 0.22
composite z-score [9]: -0.144
composite z-score [10]: -0.117
z-score [11]: -0.527 (inactive)
composite z-score [12]: -0.629
z-score [13]: 3.14 (inactive)
z-score [14]: 0.684 (inactive)
z-score [15]: 0.32 (inactive)
z-score [16]: 0.377 (inactive)
z-score [17]: -0.579
z-score [18]: -0.632 (inactive)
z-score [19]: -1.08 (inactive)
z-score [20]: 1.96

CC(C)N1C(=O)c2ccccc2[C@@H](C(=O)NCC(F)(F)F)[C@@H]1c1ccc(CO)cc1
composite z-score [1]: -0.167
z-score [2]: 0.837 (inactive)
z-score [3]: 1.03 (inactive)
z-score [4]: 0.145 (inactive)
z-score [5]: 0.557 (inactive)
composite z-score [6]: -0.268
composite z-score [7]: -0.152
composite z-score [8]: -0.0705
composite z-score [9]: -1.02
composite z-score [10]: 0.119
z-score [11]: -0.234 (inactive)
composite z-score [12]: 0.0376
z-score [13]: 2.15 (inactive)
z-score [14]: 0.336 (inactive)
z-score [15]: 0.181 (inactive)
z-score [16]: -0.0376 (inactive)
z-score [17]: -0.165
z-score [18]: 0.74 (inactive)
z-score [19]: 0.912 (inactive)
z-score [20]: -1.21

CN(C)CCCC[C@@H]1NC(=O)[C@H]2C[C@@H](C(=O)O)[C@@H](c3ccc(O)cc3)N2C1=O
composite z-score [1]: 0.938
z-score [2]: -2.41 (inactive)
z-score [3]: 0.294 (inactive)
z-score [4]: 0.419 (inactive)
z-score [5]: -0.457 (inactive)
composite z-score [6]: 3.44
composite z-score [7]: 1.98
composite z-score [8]: 2.77
composite z-score [9]: 3.27
composite z-score [10]: 2.17
z-score [11]: 2.2 (inactive)
composite z-score [12]: 2.57
z-score [13]: 3.21 (inactive)
z-score [14]: 0.73 (inactive)
z-score [15]: -2.43 (inactive)
z-score [16]: -0.849 (inactive)
z-score [17]: 0.651
z-score [18]: 0.485 (inactive)
z-score [19]: -1.06 (inactive)
z-score [20]: 1.4

COc1ccc([Si](C)(C)[C@@H]2[C@@H](CC(=O)N3Cc4ccccc4C[C@H]3CO)O[C@]3(C(=O)N(Cc4ccc(N5CCOC5=O)cc4)c4ccccc43)[C@H]2C)cc1
composite z-score [1]: -0.0088
z-score [2]: -4.75 (inactive)
z-score [3]: -0.081 (inactive)
z-score [4]: 0.949 (inactive)
z-score [5]: -0.888 (inactive)
composite z-score [6]: -0.0492
composite z-score [7]: -0.128
composite z-score [8]: 0.438
composite z-score [9]: 0.702
composite z-score [10]: 1.96
z-score [11]: 0.378 (inactive)
composite z-score [12]: -0.0868
z-score [13]: 8.18 (active)
z-score [14]: 1.59 (inactive)
z-score [15]: 0.374 (inactive)
z-score [16]: 0.892 (inactive)
z-score [17]: 0.982
z-score [18]: 0.393 (inactive)
z-score [19]: 1.15 (inactive)
z-score [20]: 1.88

NC(=O)N1C(=O)C2C(C1=O)C1C=C(CCCO)C2C(c2ccc(CN3CCCC3)cc2)N1Cc1cc2c(cc1Br)OCO2 (stereo not given)
composite z-score [1]: -0.0793
z-score [2]: -1.34 (inactive)
z-score [3]: -0.607 (inactive)
z-score [4]: -0.205 (inactive)
z-score [5]: -0.274 (inactive)
composite z-score [6]: -0.0077
composite z-score [7]: -0.322
composite z-score [8]: 0.283
composite z-score [9]: 0.479
composite z-score [10]: 1.13
z-score [11]: -0.272 (inactive)
composite z-score [12]: -0.276
z-score [13]: 1.69 (inactive)
z-score [14]: 0.446 (inactive)
z-score [15]: 0.604 (inactive)
z-score [16]: 0.211 (inactive)
z-score [17]: 0.106
z-score [18]: -1.07 (inactive)
z-score [19]: 0.731 (inactive)
z-score [20]: 0.46

[N-]=[N+]=NCc1ccccc1[C@@H]1OC(c2ccc(OCCCO)cc2)=N[C@]1(Cc1ccccc1N=[N+]=[N-])C(=O)O
composite z-score [1]: 1.04
z-score [2]: -2.25 (inactive)
z-score [3]: -1.09 (inactive)
z-score [4]: 0.526 (inactive)
z-score [5]: -0.638 (inactive)
composite z-score [6]: 0.488
composite z-score [7]: 0.587
composite z-score [8]: 0.177
composite z-score [9]: 0.585
composite z-score [10]: -0.379
z-score [11]: 0.0786 (inactive)
composite z-score [12]: 0.865
z-score [13]: 22.9 (active)
z-score [14]: 6.73 (inactive)
z-score [15]: 3.2 (inactive)
z-score [16]: 0.982 (inactive)
z-score [17]: 0.0708
z-score [18]: -1.51 (inactive)
z-score [19]: -0.241 (inactive)
z-score [20]: 0.58

CCCNC(=O)[C@@]1(c2ccc([N+](=O)[O-])cc2)CC(=O)N(C(C)C)[C@@H]1c1ccc(CO)cc1
composite z-score [1]: -0.47
z-score [2]: -1.22 (inactive)
z-score [3]: 0.313 (inactive)
z-score [4]: 0.558 (inactive)
z-score [5]: 0.282 (inactive)
composite z-score [6]: -1.07
composite z-score [7]: -0.153
composite z-score [8]: -2.12
composite z-score [9]: -0.42
composite z-score [10]: -0.738
z-score [11]: -0.169 (inactive)
composite z-score [12]: -0.207
z-score [13]: 1.4 (inactive)
z-score [14]: -0.366 (inactive)
z-score [15]: 1.18 (inactive)
z-score [16]: 0.205 (inactive)
z-score [17]: 0.0662
z-score [18]: -0.144 (inactive)
z-score [19]: 0.069 (inactive)
z-score [20]: -1.85

Cc1ccc(S[C@]2(C(=O)NCCCN(C)C)CC(=O)N(C3Cc4ccccc4C3)[C@@H]2c2ccc(CO)cc2I)cc1
composite z-score [1]: -0.283
z-score [2]: -1.5 (inactive)
z-score [3]: 0.505 (inactive)
z-score [4]: 0.155 (inactive)
z-score [5]: 2.5 (inactive)
composite z-score [6]: 0.372
composite z-score [7]: -0.182
composite z-score [8]: -1.5
composite z-score [9]: -1.04
composite z-score [10]: -0.348
z-score [11]: -0.759 (inactive)
composite z-score [12]: -0.0882
z-score [13]: 4.32 (inactive)
z-score [14]: 0.903 (inactive)
z-score [15]: 0.925 (inactive)
z-score [16]: 0.352 (inactive)
z-score [17]: -0.0249
z-score [18]: 0.914 (inactive)
z-score [19]: -1.12 (inactive)
z-score [20]: 2.56

COCCOC(=O)N1C(=O)[C@@]2(c3cc(C#CCCO)ccc31)[C@H](c1ccc(OCCO)cc1)N1[C@H](c3ccccc3)[C@H](c3ccccc3)OC(=O)[C@H]1[C@@H]2C(=O)N1CCCCCCC1
composite z-score [1]: 0.827
z-score [2]: -1.31 (inactive)
z-score [3]: 0.542 (inactive)
z-score [4]: -0.459 (inactive)
z-score [5]: 2.51 (inactive)
composite z-score [6]: 1.79
composite z-score [7]: 1.48
composite z-score [8]: 0.862
composite z-score [9]: 0.726
composite z-score [10]: 1.97
z-score [11]: -0.453 (inactive)
composite z-score [12]: 2.13
z-score [13]: 1.96 (inactive)
z-score [14]: 0.877 (inactive)
z-score [15]: -0.564 (inactive)
z-score [16]: 0.115 (inactive)
z-score [17]: -0.23
z-score [18]: 1.5 (inactive)
z-score [19]: 1.02 (inactive)
z-score [20]: 1.86

Source: PubChem BioAssay
